Only some compounds are listed: those with a hit (about 10% of all), similar ones and a draw of the others.
FLuc inh: Firefly luciferase inhibition profiling of diverse chemical library using quantitative high-throughput screening; Luciferin 4-monooxygenase (Photinus pyralis), P08659; AID 1347043, 2019; Potency, µM (top dose mostly 115 µM), hits mostly inhibitors; hit rate 2.5% among 76,000; purified P. pyralis luciferase, luminescence, biochemical; note: nearly all actives have a fitted effect of over 65% in size
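Biochemical qHTS: compound (6-point titration) added to 10uM D-luciferin plus 10uM ATP in Tris acetate pH 7.5 buffer with Mg, Tween-20 and BSA, then purified enzyme at 10nM; light output imaged.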
NPR1 antag: Natriuretic polypeptide receptor (hNpr1) antagonism - Primary qHTS. HEK293 hNpr1 GloSensor cGMP, ANP-stimulated luminescence. Potency, µM (doses to about 46.3 µM), without a hit: top-dose activity change, negative = inhibition, hits mostly inhibitors. hit rate 1.6% among 76,000. Atrial natriuretic peptide receptor 1 (Homo sapiens), P16066; calls by dose curve; note: nearly all actives have a fitted effect of over 60% in size
Target sequence (P16066 whole entry, looked up): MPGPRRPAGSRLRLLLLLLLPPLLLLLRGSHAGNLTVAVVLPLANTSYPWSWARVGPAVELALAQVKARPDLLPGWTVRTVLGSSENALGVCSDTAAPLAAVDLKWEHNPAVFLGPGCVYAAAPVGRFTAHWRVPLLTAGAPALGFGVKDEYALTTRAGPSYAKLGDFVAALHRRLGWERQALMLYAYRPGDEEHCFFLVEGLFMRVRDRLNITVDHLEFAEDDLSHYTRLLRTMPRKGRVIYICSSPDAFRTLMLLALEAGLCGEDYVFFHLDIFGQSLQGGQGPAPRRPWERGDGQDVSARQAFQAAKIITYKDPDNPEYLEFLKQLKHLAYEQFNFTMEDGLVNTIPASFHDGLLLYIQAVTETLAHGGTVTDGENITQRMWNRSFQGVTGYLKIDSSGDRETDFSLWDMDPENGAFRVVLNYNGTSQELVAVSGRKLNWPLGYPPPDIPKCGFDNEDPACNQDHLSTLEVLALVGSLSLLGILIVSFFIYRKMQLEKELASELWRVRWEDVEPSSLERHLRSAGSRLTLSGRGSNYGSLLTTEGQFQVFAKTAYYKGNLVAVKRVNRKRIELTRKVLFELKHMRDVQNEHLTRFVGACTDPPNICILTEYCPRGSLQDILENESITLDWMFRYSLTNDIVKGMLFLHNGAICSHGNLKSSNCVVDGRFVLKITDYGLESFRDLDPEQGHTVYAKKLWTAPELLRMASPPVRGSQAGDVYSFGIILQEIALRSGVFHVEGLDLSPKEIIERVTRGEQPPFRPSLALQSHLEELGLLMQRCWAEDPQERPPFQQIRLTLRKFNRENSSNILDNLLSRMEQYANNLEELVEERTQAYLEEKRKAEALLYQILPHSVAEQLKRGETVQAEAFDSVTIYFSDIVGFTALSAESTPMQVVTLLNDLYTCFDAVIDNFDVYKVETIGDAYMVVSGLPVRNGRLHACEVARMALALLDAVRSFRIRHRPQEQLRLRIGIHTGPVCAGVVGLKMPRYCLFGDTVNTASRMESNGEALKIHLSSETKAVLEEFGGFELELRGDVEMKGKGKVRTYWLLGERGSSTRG
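Compound pre-incubated 30 min at room temperature on GloSensor-loaded HEK293 cells stably carrying hNpr1 and the pGS-40F cGMP biosensor. Stimulation uses hNppA at 0.1 nM final; luminescence is taken at baseline and 20 min post-agonist.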
3T3 cytotox: Cytotoxic Profiling in NIH 3T3 Cell Line of Diverse Libraries Using Quantitative High-Throughput Screening | AID 1345082, 2018 | NIH 3T3 viability, CellTiter-Glo ATP luminescence, 48-72 h | hit rate 4.3% among 94,000 | Potency, µM (doses to about 96.7 µM), inactives show top-dose activity change, negative = cytotoxicity, usual class: inhibitors; note: nearly all actives have a fitted effect of over 55% in size
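NIH 3T3 cells at 400 cells/well received 23 nL of compound by pintool and were incubated 48 or 72 h at 37 °C. Viability was read as ATP-coupled CellTiter-Glo luminescence.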
HEK293 tox: Cytotoxic Profiling in HEK 293 Cell Line of Diverse Libraries Using Quantitative High-Throughput Screening; AID 1345083, 2018; Potency, µM (doses to about 115 µM), for the others: top-dose activity change, negative = cytotoxicity, usual class: inhibitors; HEK 293 viability, ATP luminescence (CellTiter-Glo), 48-72 h; hit rate 6.6% among 94,000; note: nearly all actives have a fitted effect of over 60% in size
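ATP-coupled CellTiter-Glo luminescence served as viability read-out, recorded 10 min after reagent addition at room temperature. HEK 293 cells, 250 cells/well, had been incubated with pintool-transferred compound for 48 or 72 hr at 37 degree Celsius.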
GPT2 inhibitor: Primary qHTS assay for inhibitors of Glutamate pyruvate transaminase 2 (GPT2). Alanine aminotransferase 2 (Homo sapiens), Q8TD30. Recombinant GPT2, coupled pyruvate oxidase/HRP Amplex Red fluorescence. Potency, µM (doses to about 57.7 µM), for inactives: at the highest dose activity change, negative = inhibition, hits mostly inhibitors. hit rate 0.25% among 100,000. AID 1671188, 2021; note: nearly all actives have a fitted effect of over 60% in size
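Recombinant GPT2 (10ng/uL) with 250uM a-KG and 2mM L-alanine, 30 min at room temperature, in HEPES pH 7.5 buffer. Pyruvate detected by pyruvate oxidase/HRP/Amplex Red fluorescence after 30 min in the dark; AOA (50uM) as positive control.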
* hit, by the source's call; [ ] = another dose, or the depositor's remark. Unless noted, calls come from the whole dose curve; as a rule, active = well fitted curve in the direction sought with a large enough effect; inconclusive = small, poorly fitted or top-dose-only effect, or another doubt; inactive = no such curve, though single readings can be large; an effect the other way counts as inactive or inconclusive. % is set by controls: 0 for no effect and ±100 for the full control effect; potency is the fitted concentration of half-maximal effect.

For COc1cc2c(cc1Oc1ccccc1)NC(=O)C21CCN(C(=O)c2ccnn2C)CC1 the results were FLuc inh inactive, NPR1 antag inconclusive, 3T3 cytotox inconclusive, HEK293 tox 71µM* and GPT2 inhibitor 1%[88.5 µM].
Screening CCOC(=O)[C@@H]1[C@H]2c3ccccc3N(CCOC)C(=O)[C@H]2N(C(=O)CC(C)C)[C@@H]1c1ccccc1 returned 3T3 cytotox inconclusive and HEK293 tox 40µM*.
For O=C1Nc2ccccc2CC12CCN2Cc1ccncc1 (stereo not given) the results were FLuc inh inactive, NPR1 antag 0%[70.6 µM], 3T3 cytotox -12%[138 µM], HEK293 tox inactive and GPT2 inhibitor inactive.
`COc1cc2c(cc1Oc1ccccc1)NC(=O)C21CCN(C(=O)c2cnccn2)CC1` gave FLuc inh inactive, NPR1 antag 0%[70.6 µM], 3T3 cytotox -9%[138 µM], HEK293 tox inconclusive and GPT2 inhibitor -3%[88.5 µM].
For C#CCN1C(=O)[C@@H]2[C@H](c3ccccc31)[C@@H](C(=O)OCC)[C@@H](c1ccccc1)N2C(=O)c1ccco1 the results were 3T3 cytotox inconclusive and HEK293 tox 32µM*.
`COc1cc2c(cc1Oc1ccccc1)NC(=O)C21CCN(C(=O)c2ccccc2)CC1` gave FLuc inh inactive, NPR1 antag inconclusive, 3T3 cytotox inconclusive, HEK293 tox inconclusive and GPT2 inhibitor 2%[88.5 µM].
Screening COc1cc2c(cc1Oc1ccccc1)NC(=O)C21CCN(C(=O)C2CCC2)CC1 returned FLuc inh inactive, NPR1 antag -12%[70.6 µM], 3T3 cytotox inconclusive, HEK293 tox inconclusive and GPT2 inhibitor 4%[88.5 µM].
O=C(Nc1ccccc1)N1C[C@@H]2C[C@H](C1)c1ccc(C3CCCCC3)c(=O)n1C2 was read as FLuc inh inactive, NPR1 antag 4%[70.6 µM], 3T3 cytotox -25%[174 µM], HEK293 tox -3%[172 µM] and GPT2 inhibitor 5%[88.5 µM].
`O=C1NC2(CCCN(Cc3ccncc3)C2)COc2ccccc21` (stereo not given) gave FLuc inh inactive, NPR1 antag -18%[70.6 µM], 3T3 cytotox 32µM*, HEK293 tox 71µM* and GPT2 inhibitor -11%[88.5 µM].
`COc1cc2c(cc1Oc1ccccc1)NC(=O)C21CCN(C(=O)Cc2ccccc2)CC1` gave FLuc inh inactive, NPR1 antag inconclusive, 3T3 cytotox inconclusive, HEK293 tox 40µM* and GPT2 inhibitor 5%.
For CCOC(=O)[C@H]1CN(S(=O)(=O)Cc2ccccc2)[C@]2(C)C(=O)N(CC3CC3)c3ccccc3[C@H]12 the results were 3T3 cytotox inconclusive, HEK293 tox inconclusive and GPT2 inhibitor -4%[27.3 µM].
C=C[C@H]1CN2CC[C@H]1C[C@@H]2CNC(=O)CC(C)(C)C was read as FLuc inh inactive, NPR1 antag 5%[70.6 µM], 3T3 cytotox -26%[230 µM], HEK293 tox -14%[230 µM] and GPT2 inhibitor inactive.
Screening CCOC(=O)[C@@H]1[C@H]2c3ccccc3N(CCOC)C(=O)[C@H]2N(C(=O)C2CCC2)[C@@H]1c1ccccc1 returned 3T3 cytotox inconclusive and HEK293 tox 50µM*.
`CCOC(=O)[C@@H]1[C@H]2c3ccccc3N(C)C(=O)[C@H]2N(C(=O)c2cccs2)[C@@H]1c1ccccc1` gave 3T3 cytotox inconclusive and HEK293 tox 79µM*.
Screening COc1cc2c(cc1Oc1ccccc1)NC(=O)C21CCN(C(=O)c2cccc(O)c2)CC1 returned FLuc inh inactive, NPR1 antag -17%, 3T3 cytotox inconclusive, HEK293 tox 45µM* and GPT2 inhibitor inconclusive.
`O=c1ccc(-c2cccs2)c2n1C[C@H]1C[C@@H]2CN(S(=O)(=O)c2ccccc2)C1` gave FLuc inh inactive, NPR1 antag 3%[70.6 µM], 3T3 cytotox -8%[174 µM], HEK293 tox -1%[172 µM] and GPT2 inhibitor -1%[88.5 µM].
